# Values without a mark were called inactive. Inconclusive results are not listed. The list shows a part of the results. Entries that show only a call come without a potency. Activity calls are given as the source filed them. Unless noted, calls come from the whole dose curve; as a rule, active = well fitted curve in the direction sought with a large enough effect; inconclusive = small, poorly fitted or top-dose-only effect, or another doubt; inactive = no such curve, though single readings can be large; an effect the other way counts as inactive or inconclusive.
# Key:
# [1] = biological target: Rap guanine nucleotide exchange factor 3 (Homo sapiens) (UniProt O95398); experiment: Confirmatory qHTS for agonist of cAMP-regulated guanine nucleotide exchange factor 3 (EPAC1) (AID 1645881); note: nearly all actives have a fitted effect of over 75% in size; note: potency is the fitted concentration of half-maximal effect;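 for activation: EPAC1 catalysed release of BODIPY-GDP from Rap1B seen as fluorescence loss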
# Rap guanine nucleotide exchange factor 3 (Homo sapiens), sequence (O95398 whole entry, looked up): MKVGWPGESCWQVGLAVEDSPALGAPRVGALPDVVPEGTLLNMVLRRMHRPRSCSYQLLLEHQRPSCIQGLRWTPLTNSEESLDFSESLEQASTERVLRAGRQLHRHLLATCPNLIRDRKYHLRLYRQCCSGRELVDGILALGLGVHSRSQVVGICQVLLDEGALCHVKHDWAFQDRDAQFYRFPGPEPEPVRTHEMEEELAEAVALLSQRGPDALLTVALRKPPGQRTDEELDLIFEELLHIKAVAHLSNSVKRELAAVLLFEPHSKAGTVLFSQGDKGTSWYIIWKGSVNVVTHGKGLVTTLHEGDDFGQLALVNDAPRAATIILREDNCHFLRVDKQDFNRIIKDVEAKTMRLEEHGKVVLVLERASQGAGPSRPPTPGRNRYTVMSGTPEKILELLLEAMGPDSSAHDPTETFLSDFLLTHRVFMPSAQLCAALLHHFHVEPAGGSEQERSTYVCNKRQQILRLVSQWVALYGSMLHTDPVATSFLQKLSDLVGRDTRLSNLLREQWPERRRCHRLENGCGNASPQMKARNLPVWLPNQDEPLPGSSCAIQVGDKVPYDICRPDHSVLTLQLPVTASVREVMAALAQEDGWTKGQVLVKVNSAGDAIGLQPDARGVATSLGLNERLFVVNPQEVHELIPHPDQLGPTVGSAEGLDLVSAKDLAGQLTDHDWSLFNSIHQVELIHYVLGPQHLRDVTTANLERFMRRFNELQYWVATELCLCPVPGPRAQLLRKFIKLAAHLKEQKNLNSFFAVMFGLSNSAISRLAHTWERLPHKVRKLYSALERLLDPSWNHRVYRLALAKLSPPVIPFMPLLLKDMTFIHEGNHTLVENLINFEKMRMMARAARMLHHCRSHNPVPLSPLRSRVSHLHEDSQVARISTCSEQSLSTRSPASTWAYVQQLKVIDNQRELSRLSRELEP
# [2] = biological target: Rap guanine nucleotide exchange factor 4 (Homo sapiens) (UniProt Q8WZA2); experiment: Confirmatory qHTS for agonist of cAMP-regulated guanine nucleotide exchange factor 4 (EPAC2) (AID 1645884);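 note: nucleotide exchange releases bodipy-GDP from Rap1 and this lowers its fluorescence; nearly all actives have a fitted effect of over 65% in size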; note: potency is the fitted concentration of half-maximal effect
# Rap guanine nucleotide exchange factor 4 (Homo sapiens), sequence (Q8WZA2 whole entry, looked up): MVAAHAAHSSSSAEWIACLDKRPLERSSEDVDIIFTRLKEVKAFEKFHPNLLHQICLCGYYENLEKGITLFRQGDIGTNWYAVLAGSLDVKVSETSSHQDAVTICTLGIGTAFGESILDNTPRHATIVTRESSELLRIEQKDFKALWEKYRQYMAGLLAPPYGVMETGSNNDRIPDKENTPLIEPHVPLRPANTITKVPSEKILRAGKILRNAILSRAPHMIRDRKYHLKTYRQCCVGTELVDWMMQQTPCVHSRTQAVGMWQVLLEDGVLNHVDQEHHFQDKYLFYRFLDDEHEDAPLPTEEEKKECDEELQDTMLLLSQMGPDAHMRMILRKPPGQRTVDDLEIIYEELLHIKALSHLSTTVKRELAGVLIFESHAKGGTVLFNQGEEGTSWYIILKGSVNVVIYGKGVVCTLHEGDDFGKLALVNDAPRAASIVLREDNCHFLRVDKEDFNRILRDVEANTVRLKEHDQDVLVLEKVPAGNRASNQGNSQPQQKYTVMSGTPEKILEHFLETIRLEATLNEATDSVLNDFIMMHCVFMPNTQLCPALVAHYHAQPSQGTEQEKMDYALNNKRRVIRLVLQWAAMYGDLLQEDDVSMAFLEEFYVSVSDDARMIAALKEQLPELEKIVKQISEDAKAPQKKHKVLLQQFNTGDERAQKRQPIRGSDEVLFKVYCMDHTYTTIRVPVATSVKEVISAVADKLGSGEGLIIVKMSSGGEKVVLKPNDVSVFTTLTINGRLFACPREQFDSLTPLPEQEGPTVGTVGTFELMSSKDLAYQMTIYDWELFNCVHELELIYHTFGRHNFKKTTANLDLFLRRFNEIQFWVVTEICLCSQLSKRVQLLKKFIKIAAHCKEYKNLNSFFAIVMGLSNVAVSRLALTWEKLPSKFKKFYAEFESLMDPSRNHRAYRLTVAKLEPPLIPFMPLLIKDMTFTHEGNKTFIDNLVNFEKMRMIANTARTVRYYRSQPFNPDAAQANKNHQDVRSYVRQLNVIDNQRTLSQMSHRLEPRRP
# [3] = biological target: Rap guanine nucleotide exchange factor 3 (Homo sapiens) (UniProt O95398); experiment: Counterscreen qHTS for agonist of cAMP-regulated guanine nucleotide exchange factor 3 (EPAC1) (AID 1645889); note: nearly all actives have a fitted effect of over 40% in size
# How it was run: (§1)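 Rap1B-BODIPY-GDP 250 nM + GDP 50 uM; cpds 7-pt, final 9.74 nM–152 uM (activator mode) or from 7.32 nM upwards (inhibitor mode); RT; FI 480/540 nm at 5 and 30 min, then ± cAMP, reread.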
# [4] = biological target: Tumor susceptibility gene 101 protein (Homo sapiens) (UniProt Q99816); experiment: qHTS Assay for Iinhibitors of HIV-1 Budding by Blocking the Interaction of PTAP/TSG101: Hit Validation (AID 651600); note: potency is the fitted concentration of half-maximal effect; nearly all actives have a fitted effect of over 70% in size
# Tumor susceptibility gene 101 protein (Homo sapiens), sequence (Q99816 whole entry, looked up, the tested form may be a part): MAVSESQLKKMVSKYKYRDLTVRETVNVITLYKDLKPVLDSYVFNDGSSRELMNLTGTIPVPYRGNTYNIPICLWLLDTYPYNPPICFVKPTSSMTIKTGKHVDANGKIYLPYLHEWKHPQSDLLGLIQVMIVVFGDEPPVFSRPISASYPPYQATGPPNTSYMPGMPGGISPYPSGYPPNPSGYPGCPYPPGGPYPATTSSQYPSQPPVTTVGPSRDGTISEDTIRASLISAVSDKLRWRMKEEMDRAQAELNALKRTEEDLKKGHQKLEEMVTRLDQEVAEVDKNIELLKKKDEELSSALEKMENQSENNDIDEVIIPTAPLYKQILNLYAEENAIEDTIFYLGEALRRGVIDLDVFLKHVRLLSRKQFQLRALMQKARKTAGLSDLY
# How it was run: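 Displacement of a FITC-labeled PTAP-motif peptide (50 nM) from the Tsg101 binding domain (10 uM) was monitored by fluorescence polarization after a 20 min room-temperature incubation.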
# [5] = biological target: Rap guanine nucleotide exchange factor 3 (Homo sapiens) (UniProt O95398); experiment: Counterscreen qHTS for antagonist of cAMP-regulated guanine nucleotide exchange factor 3 (EPAC1) (AID 1645888);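 note: fluorescence loss as bound BODIPY-GDP is released from Rap1B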
# How it was run: as §1
# [6] = qHTS for Inhibitors of the vitamin D receptor (VDR): Hit Validation using a Texas Red Assay (AID 602201); note: potency is the fitted concentration of half-maximal effect
# How it was run: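 After a 2-hour room-temperature incubation, polarization of Texas-Red emission was read (Ex 595 nm/Em 615 nm). Final mix contained 7 nM Texas Red, 1.5 uM VDR-LBD and LG19078.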
# [7] = AP1 Signaling Pathway (AID 357; active = well fitted curve in either direction with a large enough effect, not every such curve was filed as active;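 note: ME-180 reporter cells stimulated with EGF at its EC50 level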); conditions: ME-180 (cervical carcinoma) AP-1-bla reporter, EGF-induced, beta-lactamase ratio, 5 h; at 7.69 µM (top of the series) unless noted
# How it was run: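 Cells are seeded overnight, exposed to compound titrations and an EC50 level of EGF for 5 hours at 37 °C, then loaded with CCF4 dye for 2.5 hours. Beta-lactamase activity under the AP-1 element is read as a blue/green ratio.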
# [8] = Stat Signaling Pathway (AID 446; active = well fitted curve in either direction with a large enough effect, not every such curve was filed as active;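 note: ME-180 cervical cancer cells given 40 pM IL-6 alongside compound; SIE-controlled beta-lactamase reporter measured as 460/530 nm FRET emission ratio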)
# How it was run: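 IL-6/STAT signaling read in ME-180 cells via an SIE beta-lactamase reporter. Stimulus was 40 pM IL-6 (its AC50) for 5 hrs, so both activation and inhibition register.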
# [9] = biological target: Glucocorticoid receptor (Homo sapiens) (UniProt P04150); experiment: GR-GFP Redistribution (AID 450;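 active = compounds whose dose series gives a full or clear partial fitted curve of increased nuclear translocation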; note: potency is the fitted concentration of half-maximal effect); conditions: U2OS GR-GFP nuclear translocation, laser cytometry, 2 h
# Glucocorticoid receptor (Homo sapiens), sequence (P04150 whole entry, looked up): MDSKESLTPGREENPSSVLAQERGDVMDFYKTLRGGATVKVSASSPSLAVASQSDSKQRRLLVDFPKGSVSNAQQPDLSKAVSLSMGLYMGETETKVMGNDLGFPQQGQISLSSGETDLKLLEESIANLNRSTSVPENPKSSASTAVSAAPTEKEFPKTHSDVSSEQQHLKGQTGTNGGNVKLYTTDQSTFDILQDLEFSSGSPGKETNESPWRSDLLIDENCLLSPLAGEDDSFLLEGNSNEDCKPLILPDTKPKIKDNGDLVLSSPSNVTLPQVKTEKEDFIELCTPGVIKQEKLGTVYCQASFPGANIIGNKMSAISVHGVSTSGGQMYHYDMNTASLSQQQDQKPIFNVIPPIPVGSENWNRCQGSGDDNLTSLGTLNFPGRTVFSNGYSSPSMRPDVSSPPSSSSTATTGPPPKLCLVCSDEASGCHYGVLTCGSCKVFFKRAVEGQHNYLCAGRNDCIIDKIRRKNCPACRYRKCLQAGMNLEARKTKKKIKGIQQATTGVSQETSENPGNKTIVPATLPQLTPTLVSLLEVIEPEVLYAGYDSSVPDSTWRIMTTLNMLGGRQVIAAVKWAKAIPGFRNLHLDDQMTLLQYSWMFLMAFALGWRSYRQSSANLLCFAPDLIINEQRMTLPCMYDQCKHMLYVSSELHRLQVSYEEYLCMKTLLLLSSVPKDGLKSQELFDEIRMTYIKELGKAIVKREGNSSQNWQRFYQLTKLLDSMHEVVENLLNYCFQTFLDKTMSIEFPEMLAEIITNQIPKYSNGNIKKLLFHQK
# [10] = biological target: DNA polymerase iota (Homo sapiens) (UniProt Q9UNA4); experiment: qHTS for Inhibitors of Polymerase Iota: Confirmatory Assay for Cherry-picked Compounds (AID 720496); conditions: Pol iota primer extension, TAMRA/BHQ fluorescence; note: potency is the fitted concentration of half-maximal effect
# DNA polymerase iota (Homo sapiens), sequence (Q9UNA4 whole entry, looked up): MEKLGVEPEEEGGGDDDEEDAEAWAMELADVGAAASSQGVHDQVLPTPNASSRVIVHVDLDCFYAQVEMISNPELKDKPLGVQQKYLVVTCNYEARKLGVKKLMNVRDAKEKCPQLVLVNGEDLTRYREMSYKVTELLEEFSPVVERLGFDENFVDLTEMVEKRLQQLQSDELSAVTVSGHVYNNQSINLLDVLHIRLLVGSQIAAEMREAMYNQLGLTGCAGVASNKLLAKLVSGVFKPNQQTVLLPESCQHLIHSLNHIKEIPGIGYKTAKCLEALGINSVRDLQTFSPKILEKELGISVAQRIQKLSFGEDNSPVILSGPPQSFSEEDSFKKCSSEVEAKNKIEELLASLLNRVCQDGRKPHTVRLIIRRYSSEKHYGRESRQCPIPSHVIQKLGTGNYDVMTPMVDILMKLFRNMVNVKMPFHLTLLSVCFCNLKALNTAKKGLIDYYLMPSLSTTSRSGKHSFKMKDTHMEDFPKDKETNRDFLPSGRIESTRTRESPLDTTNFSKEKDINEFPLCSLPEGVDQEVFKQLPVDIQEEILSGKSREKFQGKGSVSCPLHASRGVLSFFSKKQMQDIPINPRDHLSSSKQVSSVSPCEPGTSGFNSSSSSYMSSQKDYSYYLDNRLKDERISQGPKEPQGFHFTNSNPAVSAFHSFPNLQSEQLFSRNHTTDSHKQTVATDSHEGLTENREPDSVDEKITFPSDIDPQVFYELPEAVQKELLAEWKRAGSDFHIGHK
# How it was run: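 Read-out is TAMRA fluorescence (525 nm excitation, 598 nm emission) at 0 and 10 min. It reflects strand displacement from a BHQ-2-quenched template by 10 nM Pol iota, with 50 nM final substrate after 15 min compound preincubation.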
# [11] = biological target: Flap endonuclease 1 (Homo sapiens) (UniProt P39748); experiment: qHTS Assay for the Inhibitors of FEN1: Confirmatory Assay for Cherry-picked Compounds (AID 720498); conditions: FEN1 flap cleavage, TAMRA/BHQ2 fluorogenic DNA substrate; note: potency is the fitted concentration of half-maximal effect; nearly all actives have a fitted effect of over 60% in size
# Flap endonuclease 1 (Homo sapiens), sequence (P39748 whole entry, looked up): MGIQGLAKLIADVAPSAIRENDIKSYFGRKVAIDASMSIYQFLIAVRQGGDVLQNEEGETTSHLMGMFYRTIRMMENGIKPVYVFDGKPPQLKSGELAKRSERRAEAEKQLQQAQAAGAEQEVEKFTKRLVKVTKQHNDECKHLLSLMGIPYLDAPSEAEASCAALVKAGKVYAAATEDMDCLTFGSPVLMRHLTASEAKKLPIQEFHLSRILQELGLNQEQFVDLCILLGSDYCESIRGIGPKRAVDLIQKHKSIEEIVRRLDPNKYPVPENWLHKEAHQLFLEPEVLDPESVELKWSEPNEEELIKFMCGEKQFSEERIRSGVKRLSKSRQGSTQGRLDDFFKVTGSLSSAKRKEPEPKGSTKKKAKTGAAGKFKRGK
# How it was run: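 FEN1 at 10 nM was preincubated with compound for 15 min at room temperature, then 50 nM (final) double-flap DNA substrate was added. TAMRA fluorescence released from the BHQ-2-quenched flap was read at 0 and 15 min (ex 525/em 598 nm).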
structure (smiles),measurement,setting,value
CN1C(=O)/C(=C2/C=Cc3ccccc3N2CCCS(=O)(=O)O)SC1=S,Potency,[1],inactive
same,Potency,[2],inactive
same,Potency,[3],inactive
O=C(NC1CCCCC1)C(c1ccc(C(F)(F)F)cc1)n1c(=O)c(-c2ccco2)nc2ccccc21 (configuration not stated),Potency,[1],inactive
same,Potency,[2],inactive
same,Potency,[3],inactive
O=S(=O)(c1cc(C(F)(F)F)ccc1Cl)N1CCN(c2ncnc3ccccc23)CC1,Potency,[1],inactive
same,Potency,[2],inactive
same,Potency,[3],inactive
COc1cccc(N2CCN(CC(=O)NC(=O)NCc3ccco3)CC2)c1,Potency,[1],inactive
same,Potency,[2],inactive
same,Potency,[3],inactive
CN(N=Nc1ccc([N+](=O)[O-])cc1)c1ccccc1,Potency,[4],13 µM (active)
same,Potency,[1],112 µM (active)
same,Potency,[2],100 µM (active)
same,Potency,[5],inactive
COc1ccc(-c2cc(N)n(S(=O)(=O)c3c(F)c(F)c(F)c(F)c3F)n2)cc1OC,Potency,[6],20 µM (active)
same,Potency,[1],inactive
same,activation,[2],"7.68% [at 17.1 µM, percent relative to cAMP agonist control]"
same,"activity change, negative = inhibition",[5],6.6% [at 30.8 µM]
COc1ccc(C(=O)c2ccccc2Cl)cc1OC,Potency,[1],inactive
same,Potency,[2],inactive
same,Potency,[3],inactive
COC(=O)C1CCN(c2nc3ccccc3nc2C(C#N)C(=O)NCCc2ccccc2)CC1 (configuration not stated),"activity change, negative = inhibition",[7],-19.5% [at 17.2 µM]
same,outcome,[8],inactive
same,Potency,[9],> 20.6 µM
same,Potency,[1],inactive
same,Potency,[2],inactive
same,Potency,[3],inactive
Cc1ccc(S(=O)(=O)c2nc(-c3ccco3)oc2SC(C)C)cc1,Potency,[1],inactive
same,activation,[2],"4.44% [at 17.1 µM, percent relative to cAMP agonist control]"
same,activation,[3],16.5% [at 30.8 µM]
CCCCOc1ccc(C(=O)N/N=C/c2cn[nH]c2-c2ccc(OC)c(OC)c2)cc1,Potency,[1],inactive
same,Potency,[2],inactive
same,Potency,[3],inactive
COc1ccccc1NS(=O)(=O)c1ccc2ccccc2c1,Potency,[1],inactive
same,activation,[2],"0% [at 17.1 µM, percent relative to cAMP agonist control]"
same,activation,[3],16.4% [at 30.8 µM]
CCOC(=O)C(C)Sc1ncc(OC)c(Sc2ccc(Cl)cc2)n1 (configuration not stated),Potency,[1],inactive
same,Potency,[2],inactive
same,Potency,[3],inactive
COc1ccccc1-c1nc2ccccc2n(CC(C)C)c1=O,Potency,[1],inactive
same,Potency,[2],inactive
same,Potency,[3],inactive
CCOc1ccc(C(=O)CCN2CCCCCC2)cc1,Potency,[1],inactive
same,Potency,[2],inactive
same,Potency,[3],inactive
O=C(NC1(O)C(=O)c2ccccc2C1=O)c1c(Cl)cccc1Cl,Potency,[6],3.98 µM (active)
same,Potency,[1],inactive
same,Potency,[2],inactive
same,Potency,[5],inactive
O=C(CSc1nnc(SCc2ccc(Cl)cc2)s1)N/N=C/c1ccc(C(=O)O)cc1,Potency,[1],inactive
same,Potency,[2],inactive
same,Potency,[3],inactive
C=CCN(C(=O)Cn1ncc2c1-c1cc(C)ccc1OC2)c1ccccc1,Potency,[1],inactive
same,Potency,[2],inactive
same,Potency,[3],inactive
CC(C)CCNC(=O)C(CC(C)C)N(Cc1ccc2c(c1)OCO2)C(=O)c1snc(C(N)=O)c1N (configuration not stated),Potency,[1],inactive
same,Potency,[2],inactive
same,Potency,[3],inactive
CCCCC[C@H](C)N1C[C@@H](COCc2ccccc2)Oc2cc(N3CC[C@H](N(C)C)C3)ccc2S1(=O)=O,Potency,[1],inactive
same,Potency,[2],inactive
same,Potency,[3],inactive
Cc1ccc(S(=O)(=O)N2CCOCC2)cc1NC(=O)COC(=O)CCOc1ccc(C(C)(C)C)cc1,Potency,[1],inactive
same,Potency,[2],inactive
same,Potency,[3],inactive
CCOC(=O)c1c(C)[nH]c(C)c1C(=O)COC(=O)c1cc(OC)cc(OC)c1,Potency,[1],inactive
same,Potency,[2],inactive
same,Potency,[3],inactive
Cc1cc(C)c2nc(C(F)(F)F)nc(N3CC(C)OC(C)C3)c2c1 (configuration not stated),Potency,[1],inactive
same,Potency,[2],inactive
same,Potency,[3],inactive
CCCCC[C@@H](C)N1C[C@H](COCc2ccccc2)Oc2cc(N3CC[C@H](N(C)C)C3)ccc2S1(=O)=O,Potency,[1],inactive
same,Potency,[2],inactive
same,Potency,[3],inactive
CC(Nc1ccc(Cl)cc1)c1cc(Cl)ccc1O (configuration not stated),Potency,[1],inactive
same,Potency,[2],inactive
same,Potency,[3],inactive
COc1ccc(-c2nn(-c3ccccc3)cc2/C=C2/SC(=S)N(CCCC(=O)O)C2=O)c(C)c1,Potency,[10],75.2 µM (active)
same,Potency,[11],47.8 µM (active)
same,Potency,[1],inactive
same,Potency,[2],inactive
same,Potency,[5],inactive
same,Potency,[3],inactive
CCCCN(C=O)c1c(CC)nc2c(OCc3ccc(C(F)(F)F)cc3)cccn12,Potency,[1],inactive
same,Potency,[2],inactive
same,Potency,[3],inactive

# Source: PubChem BioAssay (NCATS)
